# From PubChem BioAssay (NCI)
# This is part of a sample that, as a whole, favours compounds with a hit. Of some 83,000 tested, about 20% had one in any assay.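 Step 1: grow cells in 96-well plates. Step 2: add test compound at a single concentration. Step 3: incubate 48 h. Step 4: record percent growth.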 Values without a mark were called inactive. The source made the active and inactive calls. Rule for the calls: active = growth percent below 10; inactive = the rest.
# Columns and labels:
# Assay in all cases: NCI-60 one-dose screen, 48 h (100 = growth as untreated, 0 = no growth, -100 = all killed)
# [1] = test system: NCI-H23 lung; settings: 10 µM unless noted
# [2] = test system: NCI-H226 lung; settings: 10 µM unless noted
# [3] = test system: NCI-H322M lung; settings: 10 µM unless noted
# [4] = test system: NCI-H460 lung; settings: 10 µM unless noted
# [5] = test system: HOP-92 NSCLC; settings: 10 µM
# [6] = test system: NCI-H522 lung; settings: 10 µM
# [7] = test system: A549/ATCC NSCLC; settings: 10 µM unless noted
# [8] = test system: 786-0 renal; settings: 10 µM unless noted
# [9] = test system: COLO 205 colon; settings: 10 µM unless noted
# [10] = test system: DU-145 prostate; settings: 10 µM unless noted
# [11] = test system: K-562 leukemia; settings: 10 µM unless noted
# [12] = test system: MDA-MB-231 breast; settings: 10 µM unless noted
# [13] = test system: RXF 393 renal; settings: 10 µM unless noted
# [14] = test system: SF-268 CNS; settings: 10 µM unless noted
# [15] = test system: SF-295 CNS; settings: 10 µM unless noted
# [16] = test system: SF-539 CNS; settings: 10 µM unless noted
# [17] = test system: UACC-257 melanoma; settings: 10 µM unless noted
# [18] = test system: M14 melanoma; settings: 10 µM unless noted
# [19] = test system: MALME-3M melanoma; settings: 10 µM unless noted
Compound,growth [1],growth [2],growth [3] [%],growth [4],growth [5],growth [6],growth [7],growth [8],growth [9],growth [10],growth [11],growth [12],growth [13],growth [14],growth [15],growth [16],growth [17],growth [18],growth [19]
COc1cccc(Cn2cc3c(c2)-c2oncc2CC3)c1,16.3%,13.8%,19.2,1.35% (active),97.1%,29.5%,28.3%,30.2%,9.83% (active),11.3%,13.6%,5.68% (active),8.73% (active),37.6%,-29.1% (active),-7.13% (active),73.1%,12.5%,–
COc1ccc(Cn2cc3c(c2-c2ccccc2)CCc2cnoc2-3)cc1N,20.5%,13%,35,-4.24% (active),64.1%,33.8%,29.4%,38.8%,-24.7% (active),13.7%,14.8%,15.2%,15.2%,28.7%,-19.7% (active),-13.1% (active),63.2%,18.2%,–
Clc1ccc(N/N=C/c2ccccn2)nc1,6.51% (active),-12.3% (active),23.6,3.11% (active),39.7%,37.5%,11.2%,7.14% (active),13.6%,19.2%,10.8%,34.5%,16.2%,6.56% (active),1.61% (active),1.62% (active),1.06% (active),-25.7% (active),1.36% (active)
COc1ccccc1Cn1cc2c(c1)-c1oncc1CC2,20.6%,38.9%,24,4.04% (active),80.3%,43.3%,28.9%,38.6%,-28.2% (active),22.5%,15.9%,16.5%,4.54% (active),35.2%,-28.8% (active),-13.8% (active),66.7%,14.4%,–
O=C(/C=C1\C(=O)N(Cc2ccc([N+](=O)[O-])cc2)c2ccccc21)c1ccc(OCCN2CCCCC2)cc1,-10.4% (active),-41.1% (active),49.2,39%,-74.5% (active),-75% (active),48.2%,-88.1% (active),-49.5% (active),-35.3% (active),-35.2% (active),-60.8% (active),-90.7% (active),-35.4% (active),49.7%,-84.6% (active),-4.94% (active),-59.4% (active),–
Cc1nnc(-c2cc3c(ccc4ccccc43)oc2=O)c2cn(-c3ccc(Cl)cc3)nc12,86.9%,92%,98.8,94.5%,85.9%,81.2%,95.2%,97.5%,111%,107%,80.6%,77.5%,103%,87.3%,95.9%,114%,109%,98.1%,–
COc1ccc(/C=C/C(=O)/C=C/c2cc3ccccc3[nH]c2=O)cc1,70.4%,90.9%,109,92.7%,89.8%,48.8%,51.3%,93.1%,55.8%,81.2%,4.13% (active),64.5%,30.6%,47.8%,104%,–,74.8%,72.9%,32.6%
COc1ccc2oc(=O)cc(CN3C(=O)S/C(=C\c4ccc(Cl)cc4)C3=O)c2c1,90.9%,92.3%,104,102%,86.5%,79.6%,97.9%,93.1%,136%,96.5%,64.1%,108%,116%,92.2%,92%,99.6%,103%,96.2%,–
COc1ccc2c(c1)/C(=C/c1c(-c3cc(OC)c(OC)c(OC)c3)nc3sccn13)C(=O)N2,99.1%,97%,92.3,108%,31.7%,86.5%,110%,95.7%,107%,88%,87.3%,66.1%,82.4%,107%,93.2%,91.9%,101%,–,–
COc1cc(CNC(=O)CCCC/C=C/C(C)C)ccc1OCc1nnc(Nc2ccccc2F)o1,63.8%,64.5%,86.1,80.3%,56.4%,60.3%,105%,12%,104%,88.7%,60.4%,63.9%,68.8%,45.5%,48%,48.2%,98.2%,99.7%,–
COc1ccc(/C=C(/C(=O)N2CCN(c3ccc(C)cc3)CC2)c2cc(OC)c(OC)c(OC)c2)cc1N,38.1%,98.3%,43.7,5.51% (active),17.6%,-12.8% (active),23.1%,18.5%,-43.9% (active),5.56% (active),11.2%,33.6%,55.2%,25.6%,15.4%,-4.4% (active),73.8%,3.96% (active),–
O=C1C(=O)c2ccccc2C(O)=C1CCCc1ccc(Oc2ccccc2)cc1,75%,46.5%,62.2,32.7%,54.5%,57.9%,82.2%,37.5%,111%,85.4%,34%,89.1%,92.9%,47.2%,92.9%,68.6%,51.5%,41.3%,54.7%
C[C@@H](c1ccc2c(c1)[nH]c1ccc(Cl)cc12)c1nc2ccccc2[nH]1,91.2%,95.3%,87.3,101%,120%,78.7%,104%,103%,123%,103%,82%,88.1%,105%,87.3%,93.5%,98.7%,106%,111%,–
N=C(N)N=Nc1ccc(NN=C(N)N)cc1,104%,81.5%,126,85.8%,96%,88.1%,8.54% (active),98.9%,64.1%,95.4%,96.2%,86.2%,81.6%,–,101%,–,94%,78.6%,138%
O=C(/C=C1\C(=O)N(Cc2ccc([N+](=O)[O-])cc2)c2ccccc21)c1ccc(OCCN2CCCC2)cc1,69.2%,78.5%,66.2,91.4%,46.2%,38.5%,93.4%,69.7%,81%,42.9%,1.78% (active),66.5%,56.7%,76.9%,95.6%,67.6%,88.4%,70.2%,46.8%
CCOc1ccccc1/C=N\N=C(N/N=C/c1ccccc1OCC)N/N=C/c1ccccc1OCC,18.8%,20.3%,11.3,1.36% (active),-21.1% (active),1.5% (active),9.6% (active),22.9%,-38.9% (active),16.1%,21.4%,9.5% (active),19.2%,–,9.61% (active),–,7.38% (active),32.3%,24.1%
COc1cccc2c1nc1cccc(OC)c1[n+]2[O-],9.62% (active),71.2%,78.6,14.1%,31.4%,20.2%,36.8%,32.5%,77.9%,13.8%,39.8%,78.5%,-39.6% (active),36.9%,36.7%,25.2%,58.2%,-3.49% (active),16.4%
